Data: PubChem BioAssay AID1159580 (chemical genetic matrix, 2015)
“And” between values parts separate entries of the source, which are not always exact repeats. Identical values can stand only once. Screen size: about 5,500 compounds; about 2,000 (36%) were called active. Another 18% or so got no clear call; they are omitted. Cut-off read from the data, not from the text of the source: active = normalized growth mostly below about 0.91 (no sharp cut-off); inconclusive = no clear call, values can overlap the other calls; inactive = mostly above about 0.92. The list shows a part of the results.

Assay: chemical genetic growth profiling, strain panel (AID 1159580);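 note: tested at 20 µM; growth read once vehicle control cultures reached saturation at 30 °C; 1 = growth at the plate median or of vehicle wells; lower values mean less growth of the strain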
Settings: growth OD

Measured: normalized growth

CN1C2CCC1CC(OC(c1ccccc1)c1ccccc1N)C2 (stereo unspecified)
inactive: S. cerevisiae deletion strains, locus YJR075W, strain HOC1, stronger effect = lower value 0.997 and 1.08 | S. cerevisiae deletion strains, locus YKL009W, strain mrt4, stronger effect = lower value 1.03 | S. cerevisiae deletion strains, locus YKL068W, stronger effect = lower value 1.01 | S. cerevisiae deletion strains, locus YKL085W, strain MDH1 (second series), stronger effect = lower value 1 | S. cerevisiae deletion strains, locus YKL085W, strain MDH1, stronger effect = lower value 1 | S. cerevisiae deletion strains, locus YKL160W, strain elf1, stronger effect = lower value 1 | S. cerevisiae deletion strains, locus YKL190W, strain CNB1, stronger effect = lower value 1 | S. cerevisiae deletion strains, locus YKR001C, strain vps1, stronger effect = lower value 1.02 | S. cerevisiae deletion strains, locus YKR026C, strain gcn3, stronger effect = lower value 0.99 | S. cerevisiae deletion strains, locus YKR091W, strain srl3, stronger effect = lower value 0.996 | S. cerevisiae deletion strains, locus YLL001W, strain dnm1, stronger effect = lower value 1.01 | S. cerevisiae deletion strains, locus YLL026W, stronger effect = lower value 0.982 | S. cerevisiae deletion strains, locus YLL041C, strain sdh2, stronger effect = lower value 1 | S. cerevisiae deletion strains, locus YLR027C, strain aat2, stronger effect = lower value 0.986 | S. cerevisiae deletion strains, locus YLR039C, strain RIC1, stronger effect = lower value 1.02 | S. cerevisiae deletion strains, locus YLR058C, strain SHM2, stronger effect = lower value 1 | S. cerevisiae deletion strains, locus YLR102C, strain apc9, stronger effect = lower value 1.01 | S. cerevisiae deletion strains, locus YLR113W, strain HOG1, stronger effect = lower value 1.05 | S. cerevisiae deletion strains, locus YLR221C, strain rsa3, stronger effect = lower value 0.998 | S. cerevisiae deletion strains, locus YLR258W, strain gsy2, stronger effect = lower value 1 | S. cerevisiae deletion strains, locus YLR262C, strain YPT6 (second series), stronger effect = lower value 1.03 | S. cerevisiae deletion strains, locus YLR262C, strain YPT6, stronger effect = lower value 1.02 | S. cerevisiae deletion strains, locus YLR268W, strain sec22, stronger effect = lower value 1.01 | S. cerevisiae deletion strains, locus YLR320W, strain mms22, stronger effect = lower value 0.994 | S. cerevisiae deletion strains, locus YLR330W, strain CHS5, stronger effect = lower value 1.01 | S. cerevisiae deletion strains, locus YLR342W, strain FKS1 (second series), stronger effect = lower value 1.02 | S. cerevisiae deletion strains, locus YLR342W, strain FKS1, stronger effect = lower value 0.994 | S. cerevisiae deletion strains, locus YLR357W, strain rsc2, stronger effect = lower value 0.979 | S. cerevisiae deletion strains, locus YLR370C, strain arc18, stronger effect = lower value 0.978 | S. cerevisiae deletion strains, locus YLR371W, strain rom2, stronger effect = lower value 1.01 | S. cerevisiae deletion strains, locus YLR384C, strain iki3, stronger effect = lower value 1 | S. cerevisiae deletion strains, locus YLR418C, strain cdc73, stronger effect = lower value 0.994 | S. cerevisiae deletion strains, locus YML016C, strain PPZ1, stronger effect = lower value 1 | S. cerevisiae deletion strains, locus YML032C, strain rad52, stronger effect = lower value 1.03 | S. cerevisiae deletion strains, locus YML120C, strain ndi1, stronger effect = lower value 0.988 | S. cerevisiae deletion strains, locus YML124C, strain tub3, stronger effect = lower value 1.02 | S. cerevisiae deletion strains, locus YMR058W, strain fet3, stronger effect = lower value 1 | S. cerevisiae deletion strains, locus YMR078C, strain ctf18, stronger effect = lower value 1.02 | S. cerevisiae deletion strains, locus YMR125W, strain sto1, stronger effect = lower value 0.992 | S. cerevisiae deletion strains, locus YMR129W, stronger effect = lower value 0.997 | S. cerevisiae deletion strains, locus YMR205C, strain PFK2, stronger effect = lower value 0.981 | S. cerevisiae deletion strains, locus YMR223W, strain ubp8, stronger effect = lower value 1.01 | S. cerevisiae deletion strains, locus YMR231W, strain pep5, stronger effect = lower value 0.999 | S. cerevisiae deletion strains, locus YMR263W, strain SAP30, stronger effect = lower value 0.999 and 1 | S. cerevisiae deletion strains, locus YMR307W, strain GAS1, stronger effect = lower value 1 | S. cerevisiae deletion strains, locus YNL067W, strain RPL9B, stronger effect = lower value 1.01 | S. cerevisiae deletion strains, locus YNL071W, strain lat1, stronger effect = lower value 1 | S. cerevisiae deletion strains, locus YNL128W, strain TEP1, stronger effect = lower value 0.993 | S. cerevisiae deletion strains, locus YNL153C, strain GIM3, stronger effect = lower value 1 | S. cerevisiae deletion strains, locus YNL175C, strain NOP13, stronger effect = lower value 1.01 | S. cerevisiae deletion strains, locus YNL183C, strain NPR1, stronger effect = lower value 0.92 | S. cerevisiae deletion strains, locus YNL197C, strain WHI3, stronger effect = lower value 1.02 | S. cerevisiae deletion strains, locus YNL209W, strain ssb2, stronger effect = lower value 1.01 | S. cerevisiae deletion strains, locus YNL224C, strain SQS1, stronger effect = lower value 1.03 | S. cerevisiae deletion strains, locus YNL233W, strain BNI4, stronger effect = lower value 1.01 | S. cerevisiae deletion strains, locus YNL248C, strain rpa49, stronger effect = lower value 0.995 | S. cerevisiae deletion strains, locus YNL250W, strain rad50, stronger effect = lower value 1.02 | S. cerevisiae deletion strains, locus YNL271C, strain bni1, stronger effect = lower value 1 | S. cerevisiae deletion strains, locus YNL298W, strain CLA4, stronger effect = lower value 1.01 | S. cerevisiae deletion strains, locus YNL307C, strain MCK1, stronger effect = lower value 1 | S. cerevisiae deletion strains, locus YNL322C, strain KRE1 (second series), stronger effect = lower value 1 | S. cerevisiae deletion strains, locus YNL322C, strain KRE1, stronger effect = lower value 0.996 | S. cerevisiae deletion strains, locus YNR049C, strain mso1, stronger effect = lower value 0.996 | S. cerevisiae deletion strains, locus YNR052C, strain pop2, stronger effect = lower value 1.01 | S. cerevisiae deletion strains, locus YOL006C, strain TOP1, stronger effect = lower value 0.986 | S. cerevisiae deletion strains, locus YOL012C, strain htz1 1.61 | S. cerevisiae deletion strains, locus YOL147C, strain pex11, stronger effect = lower value 1.02 | S. cerevisiae deletion strains, locus YOR001W, strain rrp6, stronger effect = lower value 1.01 | S. cerevisiae deletion strains, locus YOR061W, strain CKA2, stronger effect = lower value 1.01 | S. cerevisiae deletion strains, locus YOR069W, strain VPS5, stronger effect = lower value 1 | S. cerevisiae deletion strains, locus YOR070C, strain gyp1, stronger effect = lower value 1.01 | S. cerevisiae deletion strains, locus YOR080W, strain dia2, stronger effect = lower value 0.985 | S. cerevisiae deletion strains, locus YOR083W, strain WHI5 (second series), stronger effect = lower value 1.02 | S. cerevisiae deletion strains, locus YOR083W, strain WHI5, stronger effect = lower value 1 | S. cerevisiae deletion strains, locus YOR106W, strain vam3, stronger effect = lower value 1.01 | S. cerevisiae deletion strains, locus YOR136W, strain idh2, stronger effect = lower value 1.03 | S. cerevisiae deletion strains, locus YOR144C, strain elg1, stronger effect = lower value 1.01 | S. cerevisiae deletion strains, locus YOR184W, strain ser1, stronger effect = lower value 1.04 | S. cerevisiae deletion strains, locus YOR231W, strain MKK1, stronger effect = lower value 0.977 | S. cerevisiae deletion strains, locus YOR265W, strain rbl2, stronger effect = lower value 1.01 | S. cerevisiae deletion strains, locus YOR270C, strain vph1, stronger effect = lower value 1.03 | S. cerevisiae deletion strains, locus YOR290C, strain snf2, stronger effect = lower value 1.01 | S. cerevisiae deletion strains, locus YOR316C, strain cot1, stronger effect = lower value 1.02 | S. cerevisiae deletion strains, locus YPL051W, strain arl3, stronger effect = lower value 0.989 | S. cerevisiae deletion strains, locus YPL055C, strain LGE1, stronger effect = lower value 1.01 | S. cerevisiae deletion strains, locus YPL078C, strain atp4, stronger effect = lower value 1.01 | S. cerevisiae deletion strains, locus YPL106C, strain sse1, stronger effect = lower value 0.957 | S. cerevisiae deletion strains, locus YPL240C, strain hsp82, stronger effect = lower value 1.02 | S. cerevisiae deletion strains, locus YPL241C, strain CIN2, stronger effect = lower value 0.998 and 1 | S. cerevisiae deletion strains, locus YPL256C, strain CLN2, stronger effect = lower value 0.986 | S. cerevisiae deletion strains, locus YPR119W, strain clb2, stronger effect = lower value 0.999 | S. cerevisiae deletion strains, locus YPR141C, strain kar3, stronger effect = lower value 1.02 | S. cerevisiae deletion strains, locus YPR163C, strain tif3, stronger effect = lower value 1.03 | S. cerevisiae deletion strains, locus YPR167C, strain met16, stronger effect = lower value 1.02 | S. cerevisiae deletion strains, strain wtn01, stronger effect = lower value 1.02 | S. cerevisiae strains, strain wild type, stronger effect = lower value 0.984
